From publication PMC7862700, “An all-to-all approach to the identification of sequence-specific readers for epigenetic DNA modifications on cytosine”

Experiments:
Experiment in all cases: DAPPL (digital affinity profiling via proximity ligation, sequencing); 10 mM Tris-HCl pH 7.5, 50 mM NaCl, 1 mM DTT, 4% glycerol, room temperature, 30 min; GST-TFs on glutathione beads, 16-mer random dsDNA library, 0.1% formaldehyde crosslink after washing; high values mean tight binding
FEV = target: T1, FEV (Homo sapiens, UniProt Q99581 1-238); settings: protein: recombinant; tags: N-terminal GST; dsDNA, one strand shown
T1 sequence: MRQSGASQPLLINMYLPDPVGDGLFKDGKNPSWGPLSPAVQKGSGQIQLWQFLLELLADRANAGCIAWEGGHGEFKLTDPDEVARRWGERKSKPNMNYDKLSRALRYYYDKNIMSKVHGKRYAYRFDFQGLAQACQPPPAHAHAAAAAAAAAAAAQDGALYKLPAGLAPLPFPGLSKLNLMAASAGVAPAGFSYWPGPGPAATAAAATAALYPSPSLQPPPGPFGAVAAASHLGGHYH
Procedure, shortened: (§1)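 Pools of DNA-barcoded human transcription factors, expressed in yeast as GST fusions on glutathione beads and combined with a tag-only sample, were incubated with 200 nmole of a 16-mer random double-stranded DNA library. Incubation took 30 min at room temperature in Tris/NaCl/DTT/glycerol buffer and was followed by washing, 0.1% formaldehyde crosslinking, proximity ligation (BsaI/T4 ligase, 1 h, 37 °C), PCR amplification and sequencing on an Illumina NextSeq500. Binding signal is the ratio of a hexamer's read frequency for a factor to its frequency for the tag-only sample.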

ETV5 = ETV5 (Homo sapiens, UniProt P41161 1-510); settings: protein: recombinant; tags: N-terminal GST; dsDNA, one strand shown
Procedure, shortened: as §1

HSF1 = HSF1 (Homo sapiens, UniProt Q00613 1-529); settings: protein: recombinant; tags: N-terminal GST; chain copies: 3; dsDNA, one strand shown
Procedure, shortened: as §1

SPIC = target: T2, SPIC (Homo sapiens, UniProt Q8N5J4 1-248); settings: protein: recombinant; tags: N-terminal GST; dsDNA, one strand shown
T2 sequence: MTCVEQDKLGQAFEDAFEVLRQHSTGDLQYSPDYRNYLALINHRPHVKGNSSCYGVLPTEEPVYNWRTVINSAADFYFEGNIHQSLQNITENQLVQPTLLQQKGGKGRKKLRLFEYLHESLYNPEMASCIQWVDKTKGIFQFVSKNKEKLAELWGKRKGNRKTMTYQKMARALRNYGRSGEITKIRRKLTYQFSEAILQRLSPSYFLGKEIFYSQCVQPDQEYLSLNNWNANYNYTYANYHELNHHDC
Procedure, shortened: as §1

ELF4 = ELF4 (Homo sapiens, UniProt Q99607 1-663); settings: protein: recombinant; tags: N-terminal GST; dsDNA, one strand shown
Procedure, shortened: as §1

ELK4 = target: T3, ELK4 (Homo sapiens, UniProt P28324-2 1-405); settings: protein: recombinant; tags: N-terminal GST; dsDNA, one strand shown
T3 sequence: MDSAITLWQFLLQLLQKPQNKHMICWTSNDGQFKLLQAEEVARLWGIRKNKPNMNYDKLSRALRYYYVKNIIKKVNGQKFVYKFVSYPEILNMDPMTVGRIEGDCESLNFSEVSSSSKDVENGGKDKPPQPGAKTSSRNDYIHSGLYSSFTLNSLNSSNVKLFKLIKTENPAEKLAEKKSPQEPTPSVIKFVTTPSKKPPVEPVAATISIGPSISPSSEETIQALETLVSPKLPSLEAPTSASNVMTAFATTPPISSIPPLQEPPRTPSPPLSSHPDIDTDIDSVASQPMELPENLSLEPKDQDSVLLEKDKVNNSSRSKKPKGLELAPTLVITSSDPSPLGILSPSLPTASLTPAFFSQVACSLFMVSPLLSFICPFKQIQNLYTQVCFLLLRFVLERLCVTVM
Procedure, shortened: as §1

ETV2 = target: T4, ETV2 (Homo sapiens, UniProt O00321 1-342); settings: protein: recombinant; tags: N-terminal GST; dsDNA, one strand shown
T4 sequence: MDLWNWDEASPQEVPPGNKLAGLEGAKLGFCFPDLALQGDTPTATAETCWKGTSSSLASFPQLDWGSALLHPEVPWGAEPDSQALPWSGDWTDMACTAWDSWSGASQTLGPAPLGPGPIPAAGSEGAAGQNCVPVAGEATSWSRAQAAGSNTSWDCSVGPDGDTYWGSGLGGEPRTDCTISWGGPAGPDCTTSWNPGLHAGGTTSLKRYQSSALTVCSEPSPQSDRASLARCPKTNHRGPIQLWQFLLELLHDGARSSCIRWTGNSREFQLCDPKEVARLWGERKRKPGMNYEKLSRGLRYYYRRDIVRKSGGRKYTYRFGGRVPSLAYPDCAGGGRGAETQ
Procedure, shortened: as §1

ELF3 = target: T5, ELF3 (Homo sapiens, UniProt P78545 1-371); settings: protein: recombinant; tags: N-terminal GST; dsDNA, one strand shown
T5 sequence: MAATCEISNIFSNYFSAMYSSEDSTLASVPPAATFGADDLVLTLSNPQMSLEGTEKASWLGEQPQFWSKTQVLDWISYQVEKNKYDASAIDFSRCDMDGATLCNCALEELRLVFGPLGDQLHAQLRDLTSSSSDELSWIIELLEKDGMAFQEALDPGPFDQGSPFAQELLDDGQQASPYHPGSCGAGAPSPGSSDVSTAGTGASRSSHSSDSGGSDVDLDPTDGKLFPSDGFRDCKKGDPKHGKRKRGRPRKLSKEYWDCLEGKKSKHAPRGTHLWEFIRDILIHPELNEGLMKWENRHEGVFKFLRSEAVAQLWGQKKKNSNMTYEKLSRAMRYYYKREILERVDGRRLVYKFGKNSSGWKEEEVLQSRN
Procedure, shortened: as §1

CRX = CRX (Homo sapiens, UniProt O43186 1-299); settings: protein: recombinant; tags: N-terminal GST; dsDNA, one strand shown
Procedure, shortened: as §1

ETV1 = ETV1 (Homo sapiens, UniProt P50549 1-477); settings: protein: recombinant; tags: N-terminal GST; dsDNA, one strand shown
Procedure, shortened: as §1

ERF = target: T6, ERF (Homo sapiens, UniProt P50548 1-548); settings: protein: recombinant; tags: N-terminal GST; dsDNA, one strand shown
T6 sequence: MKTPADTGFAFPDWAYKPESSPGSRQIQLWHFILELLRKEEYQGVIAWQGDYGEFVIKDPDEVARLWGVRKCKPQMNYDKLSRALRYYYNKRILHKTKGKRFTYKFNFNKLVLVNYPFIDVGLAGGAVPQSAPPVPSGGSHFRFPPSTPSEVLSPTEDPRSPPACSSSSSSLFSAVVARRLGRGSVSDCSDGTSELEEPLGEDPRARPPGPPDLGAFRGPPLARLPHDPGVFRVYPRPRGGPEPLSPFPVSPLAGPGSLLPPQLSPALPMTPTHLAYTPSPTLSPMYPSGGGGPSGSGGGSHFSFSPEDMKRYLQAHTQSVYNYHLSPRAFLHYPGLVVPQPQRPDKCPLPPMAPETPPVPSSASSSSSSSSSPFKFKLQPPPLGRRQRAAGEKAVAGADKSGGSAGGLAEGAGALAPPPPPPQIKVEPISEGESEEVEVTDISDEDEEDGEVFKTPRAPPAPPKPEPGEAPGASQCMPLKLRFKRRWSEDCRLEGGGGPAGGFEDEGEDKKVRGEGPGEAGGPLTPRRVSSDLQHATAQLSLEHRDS
Procedure, shortened: as §1

ETV3L = target: T7, ETV3L (Homo sapiens, UniProt Q6ZN32 1-361); settings: protein: recombinant; tags: N-terminal GST; dsDNA, one strand shown
T7 sequence: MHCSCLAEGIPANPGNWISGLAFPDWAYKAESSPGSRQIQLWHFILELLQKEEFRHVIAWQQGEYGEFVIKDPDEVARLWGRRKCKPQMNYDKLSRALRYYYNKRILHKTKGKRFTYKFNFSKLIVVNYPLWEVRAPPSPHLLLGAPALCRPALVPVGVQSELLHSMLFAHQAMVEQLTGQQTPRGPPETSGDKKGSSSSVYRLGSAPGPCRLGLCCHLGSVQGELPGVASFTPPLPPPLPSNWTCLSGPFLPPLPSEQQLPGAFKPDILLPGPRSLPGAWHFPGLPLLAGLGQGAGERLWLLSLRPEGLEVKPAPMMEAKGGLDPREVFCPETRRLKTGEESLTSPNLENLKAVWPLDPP
Procedure, shortened: as §1

ETS2 = target: T8, ETS2 (Homo sapiens, UniProt P15036 1-469); settings: protein: recombinant; tags: N-terminal GST; dsDNA, one strand shown
T8 sequence: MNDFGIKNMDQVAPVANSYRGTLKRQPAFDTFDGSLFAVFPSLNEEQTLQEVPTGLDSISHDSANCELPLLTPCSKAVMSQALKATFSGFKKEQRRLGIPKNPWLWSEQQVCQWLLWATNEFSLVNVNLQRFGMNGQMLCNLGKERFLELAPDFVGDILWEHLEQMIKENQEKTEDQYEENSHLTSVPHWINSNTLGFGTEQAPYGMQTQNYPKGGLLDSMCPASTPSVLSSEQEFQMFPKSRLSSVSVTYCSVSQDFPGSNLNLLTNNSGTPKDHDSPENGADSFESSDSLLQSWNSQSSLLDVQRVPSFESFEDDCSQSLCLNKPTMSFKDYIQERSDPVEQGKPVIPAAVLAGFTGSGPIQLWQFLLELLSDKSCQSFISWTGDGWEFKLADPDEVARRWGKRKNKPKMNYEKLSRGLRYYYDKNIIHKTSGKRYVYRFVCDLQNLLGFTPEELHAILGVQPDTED
Procedure, shortened: as §1

SPDEF = target: T9, SPDEF (Homo sapiens, UniProt O95238 1-335); settings: protein: recombinant; tags: N-terminal GST; dsDNA, one strand shown
T9 sequence: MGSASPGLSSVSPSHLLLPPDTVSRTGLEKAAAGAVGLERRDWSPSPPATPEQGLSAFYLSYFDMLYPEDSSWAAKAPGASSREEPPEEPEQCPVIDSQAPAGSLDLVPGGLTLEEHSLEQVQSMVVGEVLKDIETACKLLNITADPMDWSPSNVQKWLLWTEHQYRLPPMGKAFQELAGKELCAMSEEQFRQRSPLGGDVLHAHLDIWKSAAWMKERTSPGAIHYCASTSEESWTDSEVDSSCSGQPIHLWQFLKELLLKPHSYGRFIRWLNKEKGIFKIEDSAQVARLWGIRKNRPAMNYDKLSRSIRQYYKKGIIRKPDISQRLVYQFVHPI
Procedure, shortened: as §1

ETV7 = target: T10, ETV7 (Homo sapiens, UniProt Q9Y603 1-341); settings: protein: recombinant; tags: N-terminal GST; dsDNA, one strand shown
T10 sequence: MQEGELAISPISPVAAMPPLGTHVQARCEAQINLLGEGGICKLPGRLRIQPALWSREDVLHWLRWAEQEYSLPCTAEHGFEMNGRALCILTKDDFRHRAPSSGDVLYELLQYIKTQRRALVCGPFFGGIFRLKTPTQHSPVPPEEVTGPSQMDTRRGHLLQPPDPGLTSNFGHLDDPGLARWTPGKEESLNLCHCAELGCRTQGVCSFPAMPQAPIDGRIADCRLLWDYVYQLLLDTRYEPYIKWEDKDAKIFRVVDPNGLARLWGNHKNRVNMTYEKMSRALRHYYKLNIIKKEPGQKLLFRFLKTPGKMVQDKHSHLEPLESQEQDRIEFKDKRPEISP
Procedure, shortened: as §1

ELF5 = target: T11, ELF5 (Homo sapiens, UniProt Q9UKW6-2 1-255); settings: protein: recombinant; tags: N-terminal GST; dsDNA, one strand shown
T11 sequence: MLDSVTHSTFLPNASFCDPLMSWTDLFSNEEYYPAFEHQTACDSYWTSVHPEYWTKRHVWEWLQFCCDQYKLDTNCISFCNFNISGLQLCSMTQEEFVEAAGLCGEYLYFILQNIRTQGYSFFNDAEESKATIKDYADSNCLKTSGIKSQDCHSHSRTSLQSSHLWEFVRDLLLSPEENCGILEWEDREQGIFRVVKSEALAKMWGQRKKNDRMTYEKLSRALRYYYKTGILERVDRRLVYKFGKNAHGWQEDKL
Procedure, shortened: as §1

ETV3 = target: T12, ETV3 (Homo sapiens, UniProt P41162-2 1-143); settings: protein: recombinant; tags: N-terminal GST; dsDNA, one strand shown
T12 sequence: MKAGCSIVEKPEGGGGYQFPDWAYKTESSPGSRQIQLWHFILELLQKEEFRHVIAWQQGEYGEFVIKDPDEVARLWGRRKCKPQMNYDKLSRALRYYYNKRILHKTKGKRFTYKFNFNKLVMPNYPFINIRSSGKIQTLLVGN
Procedure, shortened: as §1

ETV6 = ETV6 (Homo sapiens, UniProt P41212 1-452); settings: protein: recombinant; tags: N-terminal GST; dsDNA, one strand shown
Procedure, shortened: as §1

ETV6, sequence (P41212 whole entry): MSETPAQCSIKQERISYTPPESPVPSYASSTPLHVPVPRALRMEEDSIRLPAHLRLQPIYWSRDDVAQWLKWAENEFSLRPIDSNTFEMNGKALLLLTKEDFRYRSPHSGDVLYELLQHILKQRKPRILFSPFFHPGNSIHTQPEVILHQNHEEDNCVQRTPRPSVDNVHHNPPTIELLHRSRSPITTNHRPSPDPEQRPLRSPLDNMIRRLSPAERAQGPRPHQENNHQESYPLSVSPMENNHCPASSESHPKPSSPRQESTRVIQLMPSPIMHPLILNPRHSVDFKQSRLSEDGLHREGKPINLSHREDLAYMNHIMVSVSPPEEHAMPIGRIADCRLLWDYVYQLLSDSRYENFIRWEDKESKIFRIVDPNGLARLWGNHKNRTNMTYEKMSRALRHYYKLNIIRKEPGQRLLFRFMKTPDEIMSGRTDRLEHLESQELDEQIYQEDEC
ELF4, sequence (Q99607 whole entry): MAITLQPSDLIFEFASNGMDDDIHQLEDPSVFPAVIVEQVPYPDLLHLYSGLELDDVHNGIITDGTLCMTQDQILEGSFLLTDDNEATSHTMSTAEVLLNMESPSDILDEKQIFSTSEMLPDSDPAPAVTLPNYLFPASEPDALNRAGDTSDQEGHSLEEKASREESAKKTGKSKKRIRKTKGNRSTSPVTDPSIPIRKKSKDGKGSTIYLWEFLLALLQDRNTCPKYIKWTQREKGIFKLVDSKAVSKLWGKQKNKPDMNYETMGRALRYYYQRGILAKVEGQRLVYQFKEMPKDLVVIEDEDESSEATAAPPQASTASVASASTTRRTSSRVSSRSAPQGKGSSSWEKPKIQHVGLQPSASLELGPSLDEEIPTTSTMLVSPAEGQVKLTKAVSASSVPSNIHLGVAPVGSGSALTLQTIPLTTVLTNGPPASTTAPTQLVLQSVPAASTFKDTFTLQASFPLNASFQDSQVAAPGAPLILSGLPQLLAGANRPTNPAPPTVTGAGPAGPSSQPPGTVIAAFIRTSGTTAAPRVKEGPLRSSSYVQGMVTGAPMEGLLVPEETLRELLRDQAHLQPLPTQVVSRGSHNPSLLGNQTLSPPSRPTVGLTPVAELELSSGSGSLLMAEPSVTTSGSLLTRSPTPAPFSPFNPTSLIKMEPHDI
ETV1, sequence (P50549 whole entry): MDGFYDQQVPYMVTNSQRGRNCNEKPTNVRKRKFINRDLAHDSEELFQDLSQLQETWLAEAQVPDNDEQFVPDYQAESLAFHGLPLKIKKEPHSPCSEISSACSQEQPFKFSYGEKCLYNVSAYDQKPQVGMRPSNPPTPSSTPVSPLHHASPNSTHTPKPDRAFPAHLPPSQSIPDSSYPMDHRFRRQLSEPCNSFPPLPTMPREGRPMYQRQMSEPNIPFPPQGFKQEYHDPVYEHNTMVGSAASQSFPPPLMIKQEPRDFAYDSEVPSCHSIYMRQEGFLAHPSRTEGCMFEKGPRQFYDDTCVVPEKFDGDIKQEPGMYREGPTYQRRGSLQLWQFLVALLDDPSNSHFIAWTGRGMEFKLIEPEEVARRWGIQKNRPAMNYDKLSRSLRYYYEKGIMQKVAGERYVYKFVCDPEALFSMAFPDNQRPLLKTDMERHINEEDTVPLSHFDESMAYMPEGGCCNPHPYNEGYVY
ETV5, sequence (P41161 whole entry): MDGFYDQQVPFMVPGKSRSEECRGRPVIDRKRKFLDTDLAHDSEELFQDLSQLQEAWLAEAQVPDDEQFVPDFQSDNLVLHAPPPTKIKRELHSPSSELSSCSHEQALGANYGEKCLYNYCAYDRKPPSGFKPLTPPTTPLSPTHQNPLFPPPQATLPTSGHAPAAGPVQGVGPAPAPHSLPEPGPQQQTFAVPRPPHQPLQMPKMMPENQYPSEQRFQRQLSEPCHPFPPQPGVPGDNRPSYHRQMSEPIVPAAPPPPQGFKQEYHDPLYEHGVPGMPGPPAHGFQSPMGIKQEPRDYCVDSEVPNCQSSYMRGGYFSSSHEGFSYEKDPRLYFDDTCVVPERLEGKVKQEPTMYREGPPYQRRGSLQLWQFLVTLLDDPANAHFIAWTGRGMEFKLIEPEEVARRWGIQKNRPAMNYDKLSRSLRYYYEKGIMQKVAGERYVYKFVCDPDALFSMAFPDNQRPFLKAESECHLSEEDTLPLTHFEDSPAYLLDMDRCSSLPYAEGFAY
CRX, sequence (O43186 whole entry): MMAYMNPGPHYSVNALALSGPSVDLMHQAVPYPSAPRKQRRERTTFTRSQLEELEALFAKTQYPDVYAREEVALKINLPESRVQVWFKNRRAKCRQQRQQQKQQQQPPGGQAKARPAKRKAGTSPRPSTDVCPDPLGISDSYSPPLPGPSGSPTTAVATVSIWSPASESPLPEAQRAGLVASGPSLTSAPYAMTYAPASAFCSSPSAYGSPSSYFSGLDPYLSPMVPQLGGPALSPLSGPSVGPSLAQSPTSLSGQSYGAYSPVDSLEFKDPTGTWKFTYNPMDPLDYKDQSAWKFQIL
HSF1, sequence (Q00613 whole entry): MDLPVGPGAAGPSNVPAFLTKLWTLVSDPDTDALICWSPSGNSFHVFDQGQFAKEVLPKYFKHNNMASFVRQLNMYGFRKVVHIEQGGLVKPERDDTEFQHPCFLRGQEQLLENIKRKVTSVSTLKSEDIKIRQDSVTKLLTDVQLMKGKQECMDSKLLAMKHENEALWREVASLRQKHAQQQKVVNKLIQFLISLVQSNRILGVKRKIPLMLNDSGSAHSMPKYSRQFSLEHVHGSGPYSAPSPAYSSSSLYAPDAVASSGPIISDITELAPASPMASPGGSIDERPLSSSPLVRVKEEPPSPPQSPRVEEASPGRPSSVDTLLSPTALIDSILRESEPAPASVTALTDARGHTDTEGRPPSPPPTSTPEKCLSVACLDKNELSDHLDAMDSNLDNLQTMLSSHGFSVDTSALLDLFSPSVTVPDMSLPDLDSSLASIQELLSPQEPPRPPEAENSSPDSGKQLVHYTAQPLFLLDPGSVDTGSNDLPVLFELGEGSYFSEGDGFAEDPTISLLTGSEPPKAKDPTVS

In the case of CTAGCA, the binding signal (FEV) is reported as 1.27 fold enrichment (6-mer frequency, TF over GST control), the binding signal (ETV5) is reported as 1.25 fold enrichment (6-mer frequency, TF over GST control) and the binding signal (HSF1) is reported as 2.11 fold enrichment (6-mer frequency, TF over GST control). The binding signal (SPIC) was 1.11 fold enrichment (6-mer frequency, TF over GST control), the binding signal (ELF4) was 1.3 fold enrichment (6-mer frequency, TF over GST control) and the binding signal (ELK4) was 1.25 fold enrichment (6-mer frequency, TF over GST control). The binding signal (ETV2) was 1.35 fold enrichment (6-mer frequency, TF over GST control), the binding signal (ELF3) was 1.21 fold enrichment (6-mer frequency, TF over GST control) and the binding signal (CRX) was 1.34 fold enrichment (6-mer frequency, TF over GST control). For the same sequence, the binding signal (ETV1) was 1.24 fold enrichment (6-mer frequency, TF over GST control), the binding signal (ERF) was 1.21 fold enrichment (6-mer frequency, TF over GST control) and the binding signal (ETV3L) was 1.28 fold enrichment (6-mer frequency, TF over GST control). The binding signal (ETS2) was 1.18 fold enrichment (6-mer frequency, TF over GST control), the binding signal (SPDEF) was 1.16 fold enrichment (6-mer frequency, TF over GST control) and the binding signal (ETV7) was 1.33 fold enrichment (6-mer frequency, TF over GST control). For the same sequence, the binding signal (ELF5) was 1.12 fold enrichment (6-mer frequency, TF over GST control), the binding signal (ETV3) was 1.18 fold enrichment (6-mer frequency, TF over GST control) and the binding signal (ETV6) was 1.18 fold enrichment (6-mer frequency, TF over GST control).
